Assay results from PubChem BioAssay AID1259343 (VanderVen Lab, College of Veterinary Medicine, Cornell …, 2017).
In all, about 6,200 compounds went through this assay and about 2,900 (47%) were called active. So high a share suggests a set chosen from earlier hits. This is one part of the list. A number with no mark means an inactive call. No stated cut-off is given here; in the data, active means inhibition above about 50%; inactive means the rest.

Assay: Mycobacterium tuberculosis growth inhibition, primary screen (AID 1259343)
Settings: inhibition: at 10 µM, stronger effect = higher value; outcome: 10 uM

Structure (SMILES)	inhibition
CCOC(C)C(=O)Nc1nc2c(s1)CC(c1ccccc1)CC2 (centres undefined)	35.4%
CN(C1CCCCC1)S(=O)(=O)N1CCN(c2cccc(F)c2C#N)CC1	10.2%
Fc1ccc2c(c1)C(=NNc1nc3ccccc3s1)CCS2	-16.9%
CN(Cc1ccc2nonc2c1)c1nccc(CCC(F)(F)F)n1	31.6%
Nc1ccc2c(c1)C(=O)NCC2	61.7% (active)
CSc1ccc(NC(=O)CC2(C(=O)O)CCCC2)cc1	85.9% (active)
S=c1[nH]nc(-c2cccc(Br)c2)o1	62.1% (active)
Cc1cc(C)cc(C(=O)C=C2NC(=O)CS2)c1	-74.8%
CN(C(=O)/C=C/c1ccc([N+](=O)[O-])s1)c1ccccc1	6.56%
Cc1cc(NC(C)C(=O)N(C)Cc2ccccc2)ccc1Br (centres undefined)	50.4% (active)
CC(=NOCc1cccc(CON=C(C)c2ccccc2)c1)c1ccccc1	86.9% (active)
c1csc(-c2nnc(SCc3ccc4c(c3)OCO4)n2C2CC2)c1	-34.7%
CNC(=O)Cc1ccc(-c2cc(OC)ccc2F)cc1	57.2% (active)
CC(=O)Oc1cccc2c1C(=O)c1c(OC(C)=O)cc(C(=O)O)cc1C2=O	77.5% (active)
CCCCNC(=S)N(C)N=Cc1ccc(C)s1	-20.6%
CC(C)c1ccc(NC(=O)c2ccc(S(N)(=O)=O)cc2)cc1	2.35%
CC(=O)Oc1ccc2c(=O)c(Oc3ccc(F)cc3)c(C(F)(F)F)oc2c1	18.9%
COc1ccc(-n2nnnc2SCCOc2ccc(Br)cc2)cc1	inactive
O=C1C(Cl)=C(Nc2cccc(Br)c2)C(=O)N1Cc1ccc(Br)cc1	61% (active)
Cn1c(=NN=Cc2ccc(OC(F)F)cc2)sc2ccccc21	-24.6%
O=C(c1ccco1)N1CCCC2(CCCCC2)C1	-18%
N#Cc1c(Cl)nsc1NC1CCSc2c(F)cccc21 (centres undefined)	11.2%
O=C1NC(=Nc2ccccc2Cl)S/C1=C\c1ccsc1	59.3% (active)
CCCc1nc(N2C[C@@H]3[C@H](C2)[C@H]2CC[C@@H]3O2)no1	-30.4%
CCCc1cc(=O)[nH]c(-n2nc(C)cc2NC(=O)C(C)(C)CCl)n1	102% (active)

Structure (SMILES)	inhibition
O=C(NCC1COc2ccccc2O1)C1Cc2cc(Cl)ccc2O1 (centres undefined)	67% (active)
c1cc2c(cc1-c1csc(NCC3CCC3)n1)OCCCO2	3.11%
Cc1nc(C)c(CN2CCC(C(=O)Nc3ccc(Oc4ccccc4F)cc3)CC2)nc1C	82.5% (active)
CCCCCCc1ccc(C(=O)N2CCSC2c2ccncc2)cc1 (centres undefined)	95.1% (active)
CC(NC(=O)CC1C=CCC1)c1ccc(C(F)(F)F)cc1 (centres undefined)	12.8%
N=C1C=CC(=C(c2cccc(N)c2)c2cccc(N)c2)C=C1	68.4% (active)
CN(CC(F)(F)C(F)F)S(=O)c1ccc2ccccc2c1 (centres undefined)	49%
COc1ccc(C(=O)Nc2cc(C)nn2-c2nc(C)c(C)c(=O)[nH]2)c(OC)c1	26.6%
CN(Cc1nc(Cc2ccccc2Cl)no1)C1CCCCC1	65.6% (active)
CC(C)c1cc(C(=O)N2C[C@@H]3[C@H](C2)[C@H]2CC[C@@H]3O2)cs1	-8.56%
CC(Nc1nc(-c2cccs2)nc2ccccc12)C1CCCO1 (centres undefined)	-41.2%
O=C(COc1ccc(Cl)cc1)NC1(c2ccccc2)CCC1	29.4%
c1cc(NC2CCCCCCC2)cc(-n2ccnc2)c1	56% (active)
CC(C)(CC(=O)O)CC(=O)N1CCC2(CC1)OCc1cc(-c3ccc(C(F)(F)F)cc3)ccc1O2	58% (active)
Cc1c(C(=O)NCc2ccccc2C(F)(F)F)sc(=O)n1Cc1cccc(C(F)(F)F)c1	18.8%
Cc1nnc(Sc2cc(=O)oc3ccccc23)s1	99.2% (active)
c1cnc(Sc2ccc3ccccc3c2)nc1	32.8%
CCc1ccc(N2C(=O)/C(=C/c3cc(C)n(-c4ccc(C(=O)O)cc4)c3C)C(=O)NC2=S)cc1	34.2%
O=C(COC1CCCCC1)Nc1ccc(-c2nccs2)cc1	-7.41%
O=C(NC1(c2ccc(Cl)cc2)CCC1)c1cnsn1	60.1% (active)
c1ccc(COc2ccc(OCCCn3cnc4ccccc43)cc2)cc1	85.3% (active)
COc1ccc(C(=O)C=Cc2ccccc2Br)c(OC)c1	23.5%
O=C(NCc1ccc(Cl)cc1)c1c(O)nc2ccccn2c1=O	25.1%
Cc1cc(OCC(=O)NCc2ccc(-c3ccc(Br)cc3)o2)no1	56.9% (active)
C=CCN=c1scc(-c2ccc(C)cc2)n1N=C(C)c1cccnc1	84.7% (active)

Structure (SMILES)	inhibition
CCC(C)C(=O)Nc1nc(-c2ccc(OC)c(F)c2)cs1 (centres undefined)	0.73%
O=C(CCl)Nc1cc([N+](=O)[O-])ccc1Cl	71.2% (active)
FC(F)(F)c1cccc(C(OCCN2CCN(Cc3ccco3)CC2)c2ccccc2)c1 (centres undefined)	-3.93%
Cc1ccc2oc(CN3CCN(c4cc(N)nc(N)n4)CC3)c(C)c2c1	34.6%
Cc1ccc(C)c(C=CC(=O)c2ccc(O)cc2)c1	98.6% (active)
O=c1c(Cl)cc(C(F)(F)F)cn1Cc1coc(-c2cccs2)n1	25.7%
S=c1[nH]c(-c2ccccc2)c(-c2ccccc2)[nH]1	18.6%
S=c1[nH]nc(SCc2cccs2)s1	99.3% (active)
N#CCOc1ccc(CNc2ncc(Br)cn2)cc1	33.8%
NC(=O)C1CCN(C(=O)c2ccc(-c3cccc(Cl)c3Cl)o2)CC1	57.6% (active)
O=c1ccc2ccc(OS(=O)(=O)c3cccs3)cc2o1	90.5% (active)
C=CCn1c(SCCC#N)nc2sc3c(c2c1=O)CCCC3	80.7% (active)
O=C(C=Cc1ccc2c(c1)OCO2)c1ccc(Cl)cc1Cl	73.5% (active)
CN(C(=O)CN1CCC(c2cc3ccccc3[nH]2)CC1)C1CC1	-6.34%
CCN(CC)C(=S)S	92.6% (active)
CCC/C=C/c1cccc(C(=O)NCC)c1	79.3% (active)
Brc1cc(CNC2C3CCCC2CN(C2CC2)C3)cs1 (centres undefined)	23.7%
CS(=O)c1c(Cl)cccc1NC(=O)N1CCN(c2ncc(Cl)cc2Cl)CC1 (centres undefined)	-25.6%
O=C(Nc1cccc(-c2nc3c(s2)CCCC3)c1)C1CC1	7.39%
N#Cc1cccc(COC(=O)CC(NC(N)=O)c2cccs2)c1 (centres undefined)	-9.57%
Cc1nn(C)c(C)c1C(=O)NNc1cccc(Cl)c1	-9.93%
CN(Cc1cnn(-c2ccc(F)cc2)c1)c1nncc(-c2ccccc2)n1	inactive
O=[N+]([O-])c1ccc(O)c2ncccc12	102% (active)
Cc1cc(NC(=O)Cc2cc(-c3cc4ccccc4o3)on2)no1	-32.2%
O=C1NC(=S)SC1=Cc1cc(O)c(O)c(Cl)c1	88.3% (active)

Structure (SMILES)	inhibition
Cc1cc(NC(=O)C(C)(C)Oc2ccc(Cl)cc2)n(-c2nc(C)c(C)c(=O)[nH]2)n1	100% (active)
O=C(NNc1cccc(Cl)c1)[C@@H]1CCCN1c1nccc(Nc2ccccc2)n1	91.9% (active)
N#CC1(NC(=O)COc2ccc(C(=O)c3ccc(F)cc3)cc2)CCCCC1	99.2% (active)
Brc1ccc2c(c1)C1CC(c3cccs3)=NN1C(c1cccnc1)O2 (centres undefined)	97.9% (active)
COc1ccc2cc(CN(C)c3ccc(C#N)cn3)ccc2c1	19.4%
Cc1cc2c(cc1C)C(=O)C(N1CCOCC1)=C(c1ccccc1)C2=O	40.4%
O=C(Nc1cc(F)c(N2CCCC2)c(F)c1)C1CC1c1cccnc1 (centres undefined)	32.7%
CNc1ncc(CN(C)c2nccc(CCC(F)(F)F)n2)cn1	55.3% (active)
COc1ccc(Cl)cc1NCC(=O)N1CCc2sccc2C1	83.7% (active)
OCC1(Cc2ccccc2)CCCN(Cc2ccc(OC(F)(F)F)cc2)C1 (centres undefined)	20.7%
CCOC(=O)C(=O)N1CCC(CCc2ccccc2)CC1	90.7% (active)
CC(O)c1cccc(OCc2ccc(S(=O)(=O)C(F)F)cc2)c1 (centres undefined)	88.2% (active)
CCCCN(C)C1=CC2=CC(=C(C#N)C#N)CCC2CC1 (centres undefined)	45.5%
COc1ccc(CC(=O)Nc2cc(-c3cccs3)nn2-c2nc(C(C)C)cc(=O)[nH]2)cc1	100% (active)
O=C(NNC(=O)c1cc2cc(Cl)ccc2o1)c1cnccn1	101% (active)
N#Cc1c(NC(=O)CC2(CC(=O)O)CCCC2)sc2c1CCCC2	inactive
O=C(Nc1ccccc1OCCCc1ccccc1)c1ccccn1	22.6%
O=C1c2cccc3cccc(c23)N1S(=O)(=O)c1ccc(Cl)cc1	-5.06%
O=C(CCc1nnc(CCc2c[nH]c3ccccc23)o1)N1CCC(c2ccccc2Cl)C1 (centres undefined)	33.4%
Cc1nc(Cc2nnc(SCC(=O)c3ccc(Cl)s3)o2)cs1	9.62%
CC1CCN(C(=O)c2ccc(-c3ccc(F)c(F)c3)s2)CC1	65.3% (active)
CC(C)COc1ccc(NC(=O)c2ccnnc2)cc1Cl	50.1% (active)
Fc1ccc(-c2c[nH]c(=S)[nH]2)cc1	90.2% (active)
N#Cc1ccc(CNc2ccccc2Br)cc1	49.2%
